This note sets out measurements from PubChem BioAssay (EPA / NIEHS).

Assay [1] addresses Luciferin 4-monooxygenase (Photinus pyralis) (UniProt P08659). As to the kind of experiment: CCTE_Simmons_QuantiLum_inhib_2: CCTE's Firefly Luciferase Inhibition Assay, Simmons Lab (AID 2283767).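 On AC50: potency for inhibitors that lower luciferase luminescence relative to DMSO.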 Summed up:
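Cell-free QuantiLum luciferase, 5 ng/well; compounds 5 nM–87.5 uM final, 8 conc, 0.5% DMSO; 30 min, 37C, dark. Detection reagent (150 uM D-luciferin, 147 uM dATP, CoA, DTT, pH 7.8 final) injected per well, kinetic luminescence. Triplicate biological replicates.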

A short description of assay [2]: ACEA_AR_agonist_AUC_viability: ACEA Biosciences xCELLigence Real-Time Cell Analysis on Androgen Receptor Agonism for Viability (AID 2283775).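 On AC50: viability read 80 hours after compound addition.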 Summed up:
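Viability endpoint from xCELLigence impedance in 22Rv1 prostate cells at 80 h. Eight-point series, 100 uM maximum final.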

A short description of assay [3]: ACEA_AR_antagonist_AUC_viability: ACEA Biosciences xCELLigence Real-Time Cell Analysis on Androgen Receptor Antagonism for Viability (AID 2283776).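 Further: 22Rv1 human prostate cancer cells growing on impedance electrode plates; area under impedance growth curve at 80 h after dosing as viability; hits lower the growth signal relative to DMSO meaning cytotoxicity.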 In outline: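 22Rv1 prostate cells, continuous dosing up to 100 uM final (0.5% DMSO max), duplicate plates. Growth measured by impedance; AUC at 80 h, loss of signal vs DMSO.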
Assay [4] in a line: ACEA_ER_AUC_viability: ACEA Biosciences xCELLigence Real-Time Cell Analysis on Estrogen Receptor Agonism for Viability (AID 2283782).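 Further: hit means loss of impedance signal meaning reduced cell growth or viability.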 In outline:
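Read-out: real-time electrical impedance (RT-CES) area under curve, loss of signal taken as reduced viability, normalized to DMSO baseline. T-47D cells, charcoal-stripped serum medium, compounds up to 100 uM final, continuous exposure, 80 h.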

Assay [5] has as its target zebrafish Estrogen Receptor (ESR1), esr1 (gene 259252) (UniProt P57717). As to the kind of experiment: ATG_zfER1_XSP1: Attagene TRANS-FACTORIAL Multi-Species (XSP1) HepG2 Assay for zebrafish Estrogen Receptor (ESR1) (AID 2283772). Summed up: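 HepG2 cells transiently transfected with a GAL4-UAS reporter and chimeric zebrafish ER-Gal4, dosed 24 h with 3 nM 6-alpha-fluorotestosterone present. Reporter mRNA measured by RT-PCR and capillary electrophoresis; gain of signal versus DMSO.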

In assay [6] the test system is frog Estrogen Receptor (ESR2), gene 100174814. The assay can be described thus: ATG_frER2_XSP1: Attagene TRANS-FACTORIAL Multi-Species (XSP1) HepG2 Assay for frog Estrogen Receptor (ESR2) (AID 2283774). Summed up:
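HepG2, transient MRTU transfection (GAL4-UAS reporters, exogenous NR-Gal4 chimeras); 24 h compound exposure; 3 nM 6α-fluorotestosterone co-added; total RNA → RT-PCR → 6-FAM primer extension → HpaI → CE. Positive direction vs DMSO.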

Assay [7] relates to frog Estrogen Receptor (ESR1), gene 398734. As to the kind of experiment: ATG_frER1_XSP1: Attagene TRANS-FACTORIAL Multi-Species (XSP1) HepG2 Assay for frog Estrogen Receptor (ESR1) (AID 2283777). In outline: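 Transient MRTU transfection, HepG2 (human liver); 24 h dosing, 3 nM 6α-fluorotestosterone co-added; RNA → RT-PCR → 6-FAM labeling → CE; upward activity vs DMSO.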
The subject of assay [8] is zebrafish Estrogen Receptor (ESR2A), gene 317734. The assay can be described thus: ATG_zfER2a_XSP1: Attagene TRANS-FACTORIAL Multi-Species (XSP1) HepG2 Assay for zebrafish Estrogen Receptor (ESR2A) (AID 2283778). Summed up: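 Transient transfection of HepG2 (human liver) with MRTU constructs; chemical dosing for 24 h; medium contained 3 nM 6-alpha-fluorotestosterone to partly stimulate AR. RT-PCR/CE fluorescence of reporter transcripts; positive direction vs DMSO.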

Assay [9] deals with chicken Estrogen Receptor (ESR1), ESR1 (gene 396099) (UniProt P06212). As to the kind of experiment: ATG_chERa_XSP1: Attagene TRANS-FACTORIAL Multi-Species (XSP1) HepG2 Assay for chicken Estrogen Receptor (ESR1) (AID 2283779). In outline: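 Read-out: fluorescent reporter mRNA fragments resolved by capillary electrophoresis after RT-PCR and HpaI digestion. Transfected HepG2 cells carried chimeric NR-Gal4 constructs, were dosed 24 h with 3 nM 6-alpha-fluorotestosterone added, and activity was fitted upward relative to DMSO.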

Assay [10] concerns the target Estrogen receptor (Homo sapiens) (UniProt P03372). As to the kind of experiment: ATG_hERa_XSP1: Attagene TRANS-FACTORIAL Multi-Species (XSP1) HepG2 Assay for human Estrogen Receptor (ESR1) (AID 2283780). Summed up:
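Reporter transcripts from multiplexed GAL4-UAS units driven by NR-Gal4 chimeras in transiently transfected HepG2 were measured by RT-PCR with capillary electrophoresis 24 h post-dose, with 3 nM 6-alpha-fluorotestosterone present; gain-of-signal relative to DMSO.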

The test system of assay [11] is turtle Estrogen Receptor (ESR1), gene 101933533. As to the kind of experiment: ATG_trERa_XSP1: Attagene TRANS-FACTORIAL Multi-Species (XSP1) HepG2 Assay for turtle Estrogen Receptor (ESR1) (AID 2283781). In outline: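 Transfect HepG2 with reporter units → dose chemical 24 h (medium has 3 nM 6-alpha-fluorotestosterone) → isolate RNA, RT-PCR → FAM primer extension, HpaI digest → capillary electrophoresis; gain of signal vs DMSO.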

Assay [12] concerns the target AR (gene 367) (UniProt P10275). As to the kind of experiment: ACEA_AR_agonist_80hr: ACEA Biosciences xCELLigence Real-Time Cell Analysis on Androgen Receptor Agonism for Proliferation (AID 2283783).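 Further: hits increase impedance growth signal above DMSO baseline.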 Summed up: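 Impedance (RT-CES) growth signal at 80 h post-dose; 22Rv1 cells, 8-pt 1:4 series, top 100 uM final, DMSO ≤0.5%; duplicate plates; gain-of-signal fit relative to DMSO baseline.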

Assay [13] has as its target AR (gene 367) (UniProt P10275). As to the kind of experiment: ACEA_AR_antagonist_80hr: ACEA Biosciences xCELLigence Real-Time Cell Analysis on Androgen Receptor Antagonism for Proliferation (AID 2283787).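 Further: 22Rv1 human prostate cancer cells with growth followed by electrical impedance; hits lower the impedance growth signal relative to DMSO.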 In outline: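 Measures real-time proliferation of 22Rv1 prostate cancer cells by electrode impedance at 80 hours after dosing. Test articles ran at eight concentrations (1:4 steps, top 100 uM final) in biological duplicate.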

The target of assay [14] is Estrogen receptor beta (Homo sapiens) (UniProt Q92731). As to the kind of experiment: ATG_hERb_XSP1: Attagene TRANS-FACTORIAL Multi-Species (XSP1) HepG2 Assay for human Estrogen Receptor (ESR2) (AID 2283788). Summed up:
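Transient MRTU transfection of HepG2; ERβ–GAL4 TRANS format; 24 h dosing; 3 nM 6α-fluorotestosterone co-added; RNA → RT-PCR → 6-FAM primer extension → CE; activity vs DMSO.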

The nature of assay [15]: ArunA_NOG_NeuriteLength: ArunA Biomedical's Neurite Outgrowth (NOG) Assay for Neurite Length (AID 2283757). In outline: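 Total neurite length per neuron, from traced βIII-tubulin-labelled processes longer than 10 um on viable Hoechst-gated cells, was scored as decrease from DMSO. Cells were hESC (H9)-derived neurons given 48 h chemical exposure immediately after seeding.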

The subject of assay [16] is chicken Androgen Receptor (AR), gene 422165. The assay can be described thus: ATG_chAR_XSP1: Attagene TRANS-FACTORIAL Multi-Species (XSP1) HepG2 Assay for chicken Androgen Receptor (AR) (AID 2283768). Summed up:
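Reporter mRNA read by RT-PCR with fluorescent labelling and capillary electrophoresis 24 h after chemical dosing of transiently transfected HepG2 cells. Chicken AR-Gal4 chimera, partially stimulated with 3 nM 6-alpha-fluorotestosterone; activity fitted upward relative to DMSO.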

Assay [17] has as its system zebrafish Estrogen Receptor (ESR2B), gene 317733. The assay can be described thus: ATG_zfER2b_XSP1: Attagene TRANS-FACTORIAL Multi-Species (XSP1) HepG2 Assay for zebrafish Estrogen Receptor (ESR2B) (AID 2283773). Summed up:
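Multiplexed TRANS format in transfected HepG2 liver cells, chimeric NR-Gal4 from zebrafish ESR2B. 24 h dosing; medium contains 3 nM 6-alpha-fluorotestosterone. mRNA induction by RT-PCR/CE, positive direction vs DMSO.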

Assay [18] deals with turtle Androgen Receptor (AR), gene 101947425. The assay can be described thus: ATG_trAR_XSP1: Attagene TRANS-FACTORIAL Multi-Species (XSP1) HepG2 Assay for turtle Androgen Receptor (AR) (AID 2283786). Summed up: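 Partial androgen stimulation is provided by 3 nM 6-alpha-fluorotestosterone in a multi-species trans-factorial panel expressing a turtle AR–GAL4 fusion in HepG2. After 24 h, reporter mRNA is measured by RT-PCR and capillary electrophoresis and fitted upward against DMSO.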

For orientation: AC50 means the concentration at which the activity in the assay is half-maximal.

Inconclusive results are not listed. The source made the active and inactive calls. How the source made its calls: active means hit-call score of the fitted dose curve at least 0.9, where 1 is the maximum; inconclusive means response in the unintended direction; inactive means score below 0.9.

Sequence of zebrafish Estrogen Receptor (ESR1), esr1 (gene 259252) (P57717 whole entry, looked up, the tested form may be a part): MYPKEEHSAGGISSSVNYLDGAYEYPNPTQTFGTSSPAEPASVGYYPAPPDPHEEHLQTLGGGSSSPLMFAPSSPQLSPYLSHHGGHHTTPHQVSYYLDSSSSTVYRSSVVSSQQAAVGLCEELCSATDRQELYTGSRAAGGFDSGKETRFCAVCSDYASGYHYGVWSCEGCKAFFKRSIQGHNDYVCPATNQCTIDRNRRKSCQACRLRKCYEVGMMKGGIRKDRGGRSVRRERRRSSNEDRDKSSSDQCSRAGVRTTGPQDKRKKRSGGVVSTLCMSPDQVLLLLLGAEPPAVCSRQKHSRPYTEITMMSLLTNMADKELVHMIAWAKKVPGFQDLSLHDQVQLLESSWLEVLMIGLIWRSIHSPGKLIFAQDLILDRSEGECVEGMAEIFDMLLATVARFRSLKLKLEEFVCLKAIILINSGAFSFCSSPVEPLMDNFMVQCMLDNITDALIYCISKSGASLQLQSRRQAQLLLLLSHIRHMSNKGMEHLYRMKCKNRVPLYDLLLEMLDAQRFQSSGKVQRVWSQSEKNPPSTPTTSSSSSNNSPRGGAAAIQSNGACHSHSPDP
Sequence of Luciferin 4-monooxygenase (Photinus pyralis) (P08659 whole entry, looked up): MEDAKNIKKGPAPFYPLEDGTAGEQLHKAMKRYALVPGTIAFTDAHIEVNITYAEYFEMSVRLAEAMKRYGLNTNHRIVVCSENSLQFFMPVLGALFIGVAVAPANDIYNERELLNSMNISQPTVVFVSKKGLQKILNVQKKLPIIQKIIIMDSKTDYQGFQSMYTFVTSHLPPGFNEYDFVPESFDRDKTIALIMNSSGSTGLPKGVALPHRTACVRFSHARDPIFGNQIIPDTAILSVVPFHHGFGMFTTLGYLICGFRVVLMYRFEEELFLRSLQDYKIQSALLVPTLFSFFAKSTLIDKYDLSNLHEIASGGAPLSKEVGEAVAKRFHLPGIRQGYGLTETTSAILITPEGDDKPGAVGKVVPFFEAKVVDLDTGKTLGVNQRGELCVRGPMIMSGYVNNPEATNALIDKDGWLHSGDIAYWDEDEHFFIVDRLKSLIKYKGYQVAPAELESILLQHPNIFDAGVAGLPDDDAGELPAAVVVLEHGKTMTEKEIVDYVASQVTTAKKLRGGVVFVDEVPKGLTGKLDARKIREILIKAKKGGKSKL
Sequence of AR (gene 367) (P10275 whole entry, looked up): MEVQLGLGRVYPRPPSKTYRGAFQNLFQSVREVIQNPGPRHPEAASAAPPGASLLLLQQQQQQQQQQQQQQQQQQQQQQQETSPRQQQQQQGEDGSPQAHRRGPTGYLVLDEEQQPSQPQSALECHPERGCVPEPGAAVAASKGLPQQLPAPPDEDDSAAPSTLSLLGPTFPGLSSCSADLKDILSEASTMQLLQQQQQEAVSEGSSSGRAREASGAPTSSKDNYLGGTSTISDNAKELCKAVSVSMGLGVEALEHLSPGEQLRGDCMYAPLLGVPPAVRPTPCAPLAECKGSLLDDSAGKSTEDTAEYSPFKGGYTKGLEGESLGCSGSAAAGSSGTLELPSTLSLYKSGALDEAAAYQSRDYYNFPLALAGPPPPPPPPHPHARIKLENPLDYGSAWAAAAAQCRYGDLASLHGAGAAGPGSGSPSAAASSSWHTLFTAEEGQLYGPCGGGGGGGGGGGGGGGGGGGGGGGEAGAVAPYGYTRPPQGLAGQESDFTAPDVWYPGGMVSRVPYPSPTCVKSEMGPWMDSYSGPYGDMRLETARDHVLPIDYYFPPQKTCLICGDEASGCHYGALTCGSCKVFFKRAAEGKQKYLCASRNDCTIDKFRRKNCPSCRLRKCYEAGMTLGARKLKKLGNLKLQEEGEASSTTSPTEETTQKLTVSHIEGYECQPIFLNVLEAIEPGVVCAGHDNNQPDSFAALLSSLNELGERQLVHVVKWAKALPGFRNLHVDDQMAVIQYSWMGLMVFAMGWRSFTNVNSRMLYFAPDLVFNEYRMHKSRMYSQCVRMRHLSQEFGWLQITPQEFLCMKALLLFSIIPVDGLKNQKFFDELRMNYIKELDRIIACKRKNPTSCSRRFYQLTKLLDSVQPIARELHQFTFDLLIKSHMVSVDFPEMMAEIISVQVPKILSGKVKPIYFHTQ
Sequence of chicken Estrogen Receptor (ESR1), ESR1 (gene 396099) (P06212 whole entry, looked up, the tested form may be a part): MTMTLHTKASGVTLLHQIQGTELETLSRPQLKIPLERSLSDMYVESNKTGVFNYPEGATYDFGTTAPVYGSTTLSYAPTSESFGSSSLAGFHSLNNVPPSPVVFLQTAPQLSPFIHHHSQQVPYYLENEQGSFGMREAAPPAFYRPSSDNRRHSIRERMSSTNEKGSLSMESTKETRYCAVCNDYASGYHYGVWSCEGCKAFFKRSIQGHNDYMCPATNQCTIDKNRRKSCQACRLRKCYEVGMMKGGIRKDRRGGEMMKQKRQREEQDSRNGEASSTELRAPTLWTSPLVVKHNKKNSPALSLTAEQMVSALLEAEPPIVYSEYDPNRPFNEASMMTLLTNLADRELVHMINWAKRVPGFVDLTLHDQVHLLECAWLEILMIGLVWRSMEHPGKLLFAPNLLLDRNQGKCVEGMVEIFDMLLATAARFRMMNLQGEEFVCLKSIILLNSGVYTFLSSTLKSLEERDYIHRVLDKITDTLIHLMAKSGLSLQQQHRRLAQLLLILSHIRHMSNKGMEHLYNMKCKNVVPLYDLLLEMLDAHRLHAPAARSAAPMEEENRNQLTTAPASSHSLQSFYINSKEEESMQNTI
Sequence of Estrogen receptor (Homo sapiens) (P03372 whole entry, looked up, the tested form may be a part): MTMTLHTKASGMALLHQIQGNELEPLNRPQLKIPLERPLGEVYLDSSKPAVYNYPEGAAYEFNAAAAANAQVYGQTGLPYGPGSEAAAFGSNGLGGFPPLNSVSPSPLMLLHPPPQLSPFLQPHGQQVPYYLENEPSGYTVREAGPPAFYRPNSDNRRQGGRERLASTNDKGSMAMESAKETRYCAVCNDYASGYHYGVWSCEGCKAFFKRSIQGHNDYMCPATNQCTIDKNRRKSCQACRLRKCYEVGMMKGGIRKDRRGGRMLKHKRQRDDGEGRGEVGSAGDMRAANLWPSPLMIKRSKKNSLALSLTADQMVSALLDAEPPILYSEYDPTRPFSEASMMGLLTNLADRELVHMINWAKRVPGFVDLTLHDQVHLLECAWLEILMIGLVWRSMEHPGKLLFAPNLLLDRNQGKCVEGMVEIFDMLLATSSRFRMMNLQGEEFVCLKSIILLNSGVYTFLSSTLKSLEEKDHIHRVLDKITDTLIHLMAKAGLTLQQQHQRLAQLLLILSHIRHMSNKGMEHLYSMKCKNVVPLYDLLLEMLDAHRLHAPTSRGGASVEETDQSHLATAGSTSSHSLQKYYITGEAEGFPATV
Sequence of Estrogen receptor beta (Homo sapiens) (Q92731 whole entry, looked up, the tested form may be a part): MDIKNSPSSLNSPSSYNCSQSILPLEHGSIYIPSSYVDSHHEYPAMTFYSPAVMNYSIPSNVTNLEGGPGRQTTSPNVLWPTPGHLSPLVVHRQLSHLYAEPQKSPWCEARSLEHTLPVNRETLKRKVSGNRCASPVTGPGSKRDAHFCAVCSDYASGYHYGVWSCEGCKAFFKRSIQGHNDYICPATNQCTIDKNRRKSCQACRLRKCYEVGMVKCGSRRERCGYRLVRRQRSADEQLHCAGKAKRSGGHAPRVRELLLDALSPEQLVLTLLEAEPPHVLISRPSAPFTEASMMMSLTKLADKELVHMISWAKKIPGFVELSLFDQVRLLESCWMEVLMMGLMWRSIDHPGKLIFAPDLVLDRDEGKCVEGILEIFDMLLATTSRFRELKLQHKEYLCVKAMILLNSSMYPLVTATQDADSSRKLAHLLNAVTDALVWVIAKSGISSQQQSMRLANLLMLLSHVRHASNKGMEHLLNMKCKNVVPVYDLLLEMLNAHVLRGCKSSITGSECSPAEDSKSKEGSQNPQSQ

For the compound `CCNP(=S)(OC)O/C(C)=C/C(=O)OC(C)C` (centres undefined), the compound was called inactive in assay [1], in [2] and in assay [3].
As to `N#Cc1c(Cl)cccc1Cl`, the compound was classed as inactive in assay [2].
Still for that read-out and setting: then `COP(=O)(OC)O/C(C)=C/C(=O)N(C)C`, with “inactive”.
As to `CCNC(=O)NC(=O)C(C#N)=NOC`, the call in assay [1] and in assay [4] was inactive.
On to `CC1(C)CCC(=Cc2ccc(Cl)cc2)C1(O)Cn1cncn1` (centres undefined), for which the compound was classed as inactive in assay [5], in [2], in assay [3], in assay [7], in assay [8] and in [12]. In addition, the concentration at half-maximal activity (AC50) in assay [6] was 56.6 µM (active); in assay [9], 3.53 µM (active); in [10], 3.95 µM (active); in assay [11], 5.79 µM (active); in assay [13], 13.1 µM (active); in assay [14] it was 46.6 µM (active).
With `CCOc1nc(F)cc2nc(S(=O)(=O)Nc3c(Cl)cccc3Cl)nn12`, the call in [1] and in assay [2] was inactive.
Turning to `O=C1C2CC=CCC2C(=O)N1SC(Cl)(Cl)Cl` (centres undefined), the AC50 in [2] was 24.5 µM (active).
Take `CCC(C)n1c(=O)[nH]c(C)c(Br)c1=O` (centres undefined): the compound was classed as inactive in assay [2].
Turning to `COCc1cnc(C2=NC(C)(C(C)C)C(=O)N2)c(C(=O)O)c1` (centres undefined), the outcome in assay [15], in assay [4] and in [12] was inactive.
As for `CCOc1nc(C(Cl)(Cl)Cl)ns1`, the outcome in assay [1] and in assay [2] was inactive.
Regarding `CC1(C)C(C=C(Cl)Cl)C1C(=O)OC(C#N)c1cccc(Oc2ccccc2)c1` (centres undefined), the result in [16], in assay [5], in [3], in [8], in assay [9] and in [11] was inactive. Moreover, the result in assay [18] was inactive. The AC50 in [17] was 72.5 µM (active); in assay [6], 27.3 µM (active); in assay [2], 73.1 µM (active); in [7], 2.24 µM (active); in assay [10] it was 1.45 µM (active); in assay [14], 66.8 µM (active).
`COC(=O)NC(=S)Nc1ccccc1NC(=S)NC(=O)OC`: in assay [1], the outcome was inactive. For the same compound, the AC50 in assay [2] is 18.3 µM (active).
Take `O=c1n(Cl)c(=O)n(Cl)c(=O)n1Cl`: the call in [1] and in [2] was inactive.
Regarding `COCC(=O)N(c1c(C)cccc1C)C(C)C(=O)OC` (centres undefined), the result in [2] was inactive.
As for `CCN(CC)C(=O)C(C)Oc1cccc2ccccc12` (centres undefined), the half-maximal activity concentration (AC50) in assay [1] was 0.000739 µM (active); in [17], 27.1 µM (active); in assay [6], 27.4 µM (active); in assay [7], 24.8 µM (active); in assay [8] it was 25.8 µM (active); in [11], 5.99 µM (active). In addition, in assay [14], the AC50 was 100 µM (active). The result in [5], in assay [2], in assay [9] and in [10] was inactive.
As for `Clc1nc(Cl)nc(Nc2ccccc2Cl)n1`, in [1], the AC50 is 8.85 µM (active). For the same compound, the compound was classed as inactive in assay [2].
For `CS(=O)(=O)c1ccc(C(=O)C2C(=O)CCCC2=O)c([N+](=O)[O-])c1`, the outcome in assay [1] was inactive.
`Cc1nc(N(C)C)nc(OC(=O)N(C)C)c1C`: in assay [2], the result was inactive.
In the case of `COC(=O)NS(=O)(=O)c1ccc(N)cc1`, the AC50 in [1] is 0.149 µM (active). For the same compound, the compound was classed as inactive in assay [3] and in assay [4].
